Compounds without any hit were thinned out: in the full panel of roughly 79,000, 15% have a hit. Activity calls are given as the source filed them. Cut-off read from the data, not from the text of the source: active = growth inhibition above about 70%; inactive = the rest.
Experiments:
[1] = NCI Yeast Anticancer Drug Screen. Data for the rad50 strain (AID 155);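 note: 0% = growth of vehicle-only cultures of the same strain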; details: S. cerevisiae rad50 strain growth inhibition; at 50.0 µM; stronger effect = higher value
Procedure, shortened: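 Growth of the mutant yeast was measured after compound exposure and referenced to vehicle-treated cultures.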

[2] = NCI Yeast Anticancer Drug Screen. Data for the mec2-1 strain (AID 157); details: S. cerevisiae mec2-1 strain, at 50.0 µM, stronger effect = higher value
Procedure, shortened: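 Test agents were screened against the mec2-1 yeast strain, with defined DNA repair or cell cycle alteration. Growth was scored as inhibition against vehicle-only controls.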

[3] = NCI Yeast Anticancer Drug Screen. Data for the sgs1 mgt1 strain (AID 161);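 note: 0% = growth of cultures given vehicle only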; details: S. cerevisiae sgs1 mgt1 strain, at 50.0 µM, stronger effect = higher value
Procedure, shortened: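 Read-out: growth inhibition vs vehicle controls. Cells: mutant yeast strain deficient in DNA damage repair.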

[4] = NCI Yeast Anticancer Drug Screen. Data for the cln2 rad14 strain (AID 165);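 note: 0% = growth equal to vehicle treated cultures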; details: S. cerevisiae cln2 rad14 strain, at 50.0 µM, stronger effect = higher value
Procedure, shortened: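 Growth of compound-exposed yeast (cln2 rad14 genotype) measured and expressed as inhibition relative to vehicle.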

[5] = NCI Yeast Anticancer Drug Screen. Data for the bub3 strain (AID 167); details: S. cerevisiae bub3 mutant strain, at 50.0 µM, stronger effect = higher value
Procedure, shortened: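 Whole-cell yeast assay. The mutant strain was incubated with compounds, and growth inhibition was determined by comparison with vehicle-treated cells.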

[6] = NCI Yeast Anticancer Drug Screen. Data for the mlh1 rad18 strain (AID 175); details: S. cerevisiae mlh1 rad18 strain growth inhibition; at 50.0 µM; stronger effect = higher value
Procedure, shortened: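 In this whole-cell yeast screen, a strain with altered DNA damage repair is challenged with compound, and its growth is measured against matched vehicle-treated controls.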

Measured: growth inhibition

O=c1nc(OCCO)c([N+](=O)[O-])c(C(Cl)(Cl)Cl)[nH]1
inactive: [1] 61.4% | [4] 36.4%
active: [2] 89.5% | [3] 81.7% | [5] 80.5% | [6] 92.3%

COc1cc(C2N3CCCN2CC3)cc(OC)c1OC (stereo unspecified)
inactive: [1] -3.75% | [2] 0.35% | [3] -21.6% | [4] -3.5% | [5] -7.75% | [6] -2.55%

OC(c1ccccc1)C(Cc1ccccc1)N1CCCCC1 (stereo unspecified)
inactive: [1] 2.4% | [2] 1.3% | [3] 23.2% | [4] -4.45% | [5] 7.7% | [6] 5.35%

O=P(Nc1ccc(Cl)cc1)(c1ccc(Cl)cc1)c1ccc(Cl)cc1
inactive: [1] 17.6% | [2] 6.05% | [3] 4.05% | [4] -16.1% | [5] -0.15% | [6] 20.9%

S=c1sc2c(Cl)ncnc2n1-c1ccccc1
inactive: [1] 1.55% | [2] 24.4% | [3] 13.2% | [4] 11.8% | [5] 9.7% | [6] 5.6%

Cc1ccc(C2CCC(C#N)=CN2C)cc1 (stereo unspecified)
inactive: [1] 11.5% | [2] -0.25% | [3] 1.5% | [4] -39.4% | [5] -13% | [6] 3.6%

COC1(OC)c2no[n+]([O-])c2C(OC)(OC)c2c1no[n+]2[O-]
inactive: [1] -11.7% | [2] -4.8% | [3] -6.35% | [4] 19.1% | [5] 20.6% | [6] -4.35%

CCOC(=O)C(=[N+]=[N-])C(=O)CN1C(=O)c2ccccc2C1=O
inactive: [1] -21.6% | [2] -7% | [3] -31.5% | [4] -7.7% | [5] 5.9% | [6] -15.9%

CCOC(=O)c1ccc(NP(=O)(Nc2ccc(C(=O)OCC)cc2)c2ccc(N)cc2)cc1
inactive: [1] -5.65% | [2] -17.4% | [3] -2.25% | [4] -65.7% | [5] 0.85% | [6] 4.25%

CCC(C)CCC(C)(O)CC (stereo unspecified)
inactive: [1] 9.7% | [2] -9.9% | [3] -5.4% | [4] -43.1% | [5] 16.2% | [6] 1.35%

CC1CCCC2(CN=C(Nc3ccccc3)O2)C1 (stereo unspecified)
inactive: [1] -13.7% | [2] -8.45% | [3] -7.05% | [4] -75% | [5] -10.1% | [6] -6.15%

[O-]/[N+]1=[N+](\[O-])c2ccccc2COCc2ccccc21
inactive: [1] -5.2% | [2] -12.3% | [3] -12.4% | [4] -44.5% | [5] -8.1% | [6] -14.2%

CC(=O)N/N=C/c1cccc([N+](=O)[O-])c1
inactive: [1] -6.25% | [2] 5.15% | [3] -4.55% | [4] -35.8% | [5] -19.9% | [6] -7.9%

COC(=N)Cc1cc(OC)cc(OC)c1
inactive: [1] -2.45% | [2] 6.4% | [3] 7.45% | [4] -12.7% | [5] 21.2% | [6] -6.6%

CCOC(=O)C(N)C(O)c1ccncc1 (stereo unspecified)
inactive: [1] -8% | [2] -2.45% | [3] -4.25% | [4] -19.8% | [5] 1.5% | [6] 2.2%

CCN(CC)CCOc1cc(C)ccc1C(C)C
inactive: [1] -6.05% | [2] -12.6% | [3] 2.95% | [4] -32% | [5] -8.1% | [6] 26.4%

O=c1oc2ccccc2c(O)c1C(c1cccc(C(c2c(O)c3ccccc3oc2=O)c2c(O)c3ccccc3oc2=O)c1)c1c(O)c2ccccc2oc1=O
inactive: [1] 26.6% | [2] 37.5% | [3] -2.7% | [4] -17.6% | [5] -5.3% | [6] 67.8%

Nc1ccc(C(=O)NO)c(O)c1
inactive: [1] 6.2% | [2] 18.9% | [3] -7.55% | [4] -41.8% | [5] 18.7% | [6] -6%

CCOC(=O)/C=C(/OCC)c1cccc(Cl)c1
inactive: [1] 9.4% | [2] -5.95% | [3] 13.8% | [4] 16.3% | [5] 39.4% | [6] -1.85%

O=C(O)CCNc1ncnc2nc[nH]c12
inactive: [1] -65.5% | [2] -13.2% | [3] -33.5% | [4] -34.6% | [5] 24.4% | [6] -19.9%

COc1cc(CN(c2ccccc2C(=O)O)S(=O)(=O)c2ccc(C)cc2)ccc1[N+](=O)[O-]
inactive: [1] 43.9% | [2] 2.65% | [3] 38.2% | [4] -19.6% | [5] -4.5% | [6] 35.6%

COc1cc(C2C(Cl)C(=O)N2NC(=O)c2ccc(N)cc2)ccc1O (stereo unspecified)
inactive: [1] 5.15% | [2] -0.75% | [3] -25.1% | [4] -3.8% | [5] -16.4% | [6] -8.75%

CCOC(OCC)C1CC=CCC1 (stereo unspecified)
inactive: [1] 0.1% | [2] -1.65% | [3] -6.7% | [4] -13.1% | [5] -6.4% | [6] -0.95%

CCN1/C(=C/C=C/C=C/c2oc3ccccc3[n+]2CC)Oc2ccccc21
inactive: [1] 34% | [2] 5.6% | [3] 10.1% | [4] 36.8% | [5] 0.2% | [6] 17.2%

CC1CN(C(=O)/C=C/C(=O)OC2CCCCC2)C(C)CN1C(=O)/C=C/C(=O)OC1CCCCC1 (stereo unspecified)
inactive: [1] 0.2% | [2] -3.15% | [3] -7.9% | [4] 1.7% | [5] -4.45% | [6] -27.2%

OC1C2CCC3C2CC(C(O)(c2ccccc2)c2ccccc2)C13 (stereo unspecified)
inactive: [1] -0.2% | [2] -23.6% | [3] -8.75% | [4] -13.2% | [5] -50% | [6] -15.4%

COc1cc(-c2cc(OC)c(N)cc2Br)c(Br)cc1N
inactive: [1] 38.8% | [2] 17.2% | [3] 60.6% | [4] 49.9% | [5] 54.4% | [6] 35.9%

CC1(C)C(=O)c2cc3ccc4ccccc4c3cc2C(C)(C)C1(C)C
inactive: [1] -1.25% | [2] -4.25% | [3] 1.2% | [4] 43.6% | [5] 2.75% | [6] -7%

CC1(C)OC(=O)C(=Cc2ccc(-c3ccccc3[N+](=O)[O-])o2)C(=O)O1
inactive: [1] 3.05% | [2] 6.25% | [3] 31% | [4] 23.6% | [5] 29.5% | [6] 26.6%

Cc1nc2[nH]ncn2c(=O)c1CCCl
inactive: [1] 20.9% | [2] -31.9% | [3] -11.9% | [4] -7.55% | [5] 8.1% | [6] 9.4%

CC(O)C(NC(=O)c1cnc2ccccc2n1)C(=O)O (stereo unspecified)
inactive: [1] -8.45% | [2] -5.1% | [3] 17.8% | [4] -17.1% | [5] 15.9% | [6] -11.8%

CCCCCCC(=O)O
inactive: [1] 0.75% | [2] -16.4% | [3] -4.85% | [4] -30.3% | [5] -0.1% | [6] 9.9%

CC1C/C(=C\c2ccccc2)C(=O)/C1=C/c1ccccc1 (stereo unspecified)
inactive: [1] -3.6% | [2] 17.4% | [3] 7.3% | [4] -6.4% | [5] -2.75% | [6] -15.9%

CC(=O)N1c2ccccc2C(C)(C)C1O (stereo unspecified)
inactive: [1] 6.85% | [2] 17.1% | [3] -3.55% | [4] -13.7% | [5] -12.4% | [6] 3.7%

C=Cc1c(C)c(OC)cc2c1Oc1ccc(OC)c(C)c1CC2
inactive: [1] 0.75% | [2] -0.2% | [3] 19.5% | [4] 8.35% | [5] 13.8% | [6] -23.6%

CCOC(=O)/C(=C/O)NC(=O)c1ccccc1
inactive: [1] -10.4% | [2] 18.8% | [3] -5.5% | [4] -18.9% | [5] -9.95% | [6] 19.4%

Cc1ccc(S(=O)(=O)N2CCCN(S(=O)(=O)c3ccc(C)cc3)COC2)cc1
inactive: [1] 4.1% | [2] 11.6% | [3] -8.4% | [4] 3.1% | [5] -10.4% | [6] -1.25%

CS/N=C(/c1ccc(/C(=N/SC)N(C)C)cc1)N(C)C
inactive: [1] 0.9% | [2] -8.5% | [3] 8.8% | [4] -5.35% | [5] -24.4% | [6] 5.75%

O=C(CCCl)Nc1c(Cl)cccc1Cl
inactive: [1] 10.2% | [2] 11.7% | [3] 8.9% | [4] 18.6% | [5] 21.1% | [6] -3.65%

C/C(=N\NC(=S)Nc1ccc([N+](=O)[O-])cc1S(=O)(=O)O)c1ccccn1
inactive: [1] 12.6% | [2] 20.4% | [3] -5.85% | [4] -2.35% | [5] -0.4% | [6] 22.9%

CC(C)CCC[C@@H](C)[C@H]1CC[C@H]2[C@@H]3CC[C@H]4CC5(C[C@]4(C)[C@H]3CC[C@]12C)Nc1ccccc1S5 (stereo partly specified)
inactive: [1] -8.05% | [2] -19.9% | [3] -6.2% | [4] 4.55% | [5] -25.9% | [6] -40.7%

— PubChem BioAssay (NCI)
